# How the values were obtained:
# Experiment in all cases: yeast three-hybrid, YBZ-1, SC-Leu-His + 0.5 mM 3-AT, 4 days
# Conditions in all cases: tags: N-Gal4 AD-HA kept; label: inside an RPR1-promoter hybrid RNA with tandem MS2 sites; ssRNA
# PUM1 PUF domain R2-RRH = PUM1 PUF domain R2-RRH (Homo sapiens, UniProt Q14671 828-1176, N899R;Y900R;Q903H)
# In short: (§1)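 Sequencing with Illumina followed PCR amplification of the repeat regions from transformants grown four days on SC-Leu (input) or SC-Leu-His + 0.5 mM 3-AT (selection). The transformants were strain YBZ-1 with a LexA–MS2 coat fusion and a HIS3 reporter, carrying Pumilio-1 PUF domain libraries and matching RNA elements. The interaction score is the log change in variant frequency from input to selection, computed in log2 with a pseudocount of 1 for absent variants.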
# PUM1 PUF domain R2-LWA = PUM1 PUF domain R2-LWA (Homo sapiens, UniProt Q14671 828-1176, N899L;Y900W;Q903A)
# In short: as §1
# PUM1 PUF domain R4-PHS = PUM1 PUF domain R4-PHS (Homo sapiens, UniProt Q14671 828-1176, N971P;Q975S)
# In short: as §1
# PUM1 PUF domain R4-API = PUM1 PUF domain R4-API (Homo sapiens, UniProt Q14671 828-1176, N971A;H972P;Q975I)
# In short: as §1
# PUM1 PUF domain R3-ARS = PUM1 PUF domain R3-ARS (Homo sapiens, UniProt Q14671 828-1176, C935A;Q939S)
# In short: as §1
# PUM1 PUF domain R4-DRG = PUM1 PUF domain R4-DRG (Homo sapiens, UniProt Q14671 828-1176, N971D;H972R;Q975G)
# In short: as §1
# PUM1 PUF domain R5-GTQ = PUM1 PUF domain R5-GTQ (Homo sapiens, UniProt Q14671 828-1176, C1007G;R1008T)
# In short: as §1
# PUM1 PUF domain R8-QWC = PUM1 PUF domain R8-QWC (Homo sapiens, UniProt Q14671 828-1176, N1122Q;Y1123W;Q1126C)
# In short: as §1
# PUM1 PUF domain R8-MFR = PUM1 PUF domain R8-MFR (Homo sapiens, UniProt Q14671 828-1176, N1122M;Y1123F;Q1126R)
# In short: as §1
# PUM1 PUF domain R5-KGE = PUM1 PUF domain R5-KGE (Homo sapiens, UniProt Q14671 828-1176, C1007K;R1008G;Q1011E)
# In short: as §1
# PUM1 PUF domain R4-THL = PUM1 PUF domain R4-THL (Homo sapiens, UniProt Q14671 828-1176, N971T;Q975L)
# In short: as §1
# PUM1 PUF domain R5-RYA = PUM1 PUF domain R5-RYA (Homo sapiens, UniProt Q14671 828-1176, C1007R;R1008Y;Q1011A)
# In short: as §1
# PUM1 PUF domain R3-PWN = PUM1 PUF domain R3-PWN (Homo sapiens, UniProt Q14671 828-1176, C935P;R936W;Q939N)
# In short: as §1
# PUM1 PUF domain R6-IFM = biological target: T1, PUM1 PUF domain R6-IFM (Homo sapiens, UniProt Q14671 828-1176, N1043I;Y1044F;Q1047M)
# T1 sequence: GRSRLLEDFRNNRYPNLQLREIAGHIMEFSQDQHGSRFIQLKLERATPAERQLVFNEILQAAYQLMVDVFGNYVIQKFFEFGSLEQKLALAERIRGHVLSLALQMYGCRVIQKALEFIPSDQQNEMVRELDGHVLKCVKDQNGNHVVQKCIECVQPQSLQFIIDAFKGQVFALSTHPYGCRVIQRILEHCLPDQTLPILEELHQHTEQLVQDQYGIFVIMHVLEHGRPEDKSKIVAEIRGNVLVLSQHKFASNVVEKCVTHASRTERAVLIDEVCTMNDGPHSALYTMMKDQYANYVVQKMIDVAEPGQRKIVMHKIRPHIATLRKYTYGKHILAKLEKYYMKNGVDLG
# In short: as §1
# PUM1 PUF domain R3-RAF = PUM1 PUF domain R3-RAF (Homo sapiens, UniProt Q14671 828-1176, C935R;R936A;Q939F)
# In short: as §1
# PUM1 PUF domain R1-RGV = PUM1 PUF domain R1-RGV (Homo sapiens, UniProt Q14671 828-1176, S863R;R864G;Q867V)
# In short: as §1
# PUM1 PUF domain R1-HWR = PUM1 PUF domain R1-HWR (Homo sapiens, UniProt Q14671 828-1176, S863H;R864W;Q867R)
# In short: as §1
# PUM1 PUF domain R7-RSV = PUM1 PUF domain R7-RSV (Homo sapiens, UniProt Q14671 828-1176, S1079R;N1080S;E1083V)
# In short: as §1
# PUM1 PUF domain R7-LNG = PUM1 PUF domain R7-LNG (Homo sapiens, UniProt Q14671 828-1176, S1079L;E1083G)
# In short: as §1
# PUM1 PUF domain R7-KRC = PUM1 PUF domain R7-KRC (Homo sapiens, UniProt Q14671 828-1176, S1079K;N1080R;E1083C)
# In short: as §1
sequence,measurement,setting,value
GGCUAGAACUAGUGGAUCCCCCGGCGCCCGGCGGCUCGAGCCCGGGUAAGUGUAAAAAGUCUGCAUGCCGCCGGGCGCCAUGCCUGCAGGUCGACUCUAGAAAACAUG,binding signal,PUM1 PUF domain R2-RRH,0.36 log2 enrichment (interaction score)
same,binding signal,PUM1 PUF domain R2-LWA,6.09 log2 enrichment (interaction score)
GGCUAGAACUAGUGGAUCCCCCGGCGCCCGGCGGCUCGAGCCCGGGUAAGUGUAAAUAGUCUGCAUGCCGCCGGGCGCCAUGCCUGCAGGUCGACUCUAGAAAACAUG,binding signal,PUM1 PUF domain R4-PHS,5.43 log2 enrichment (interaction score)
same,binding signal,PUM1 PUF domain R4-API,3.05 log2 enrichment (interaction score)
same,binding signal,PUM1 PUF domain R3-ARS,4.04 log2 enrichment (interaction score)
same,binding signal,PUM1 PUF domain R4-DRG,2.71 log2 enrichment (interaction score)
same,binding signal,PUM1 PUF domain R5-GTQ,2.12 log2 enrichment (interaction score)
same,binding signal,PUM1 PUF domain R8-QWC,3 log2 enrichment (interaction score)
same,binding signal,PUM1 PUF domain R2-LWA,1.62 log2 enrichment (interaction score)
same,binding signal,PUM1 PUF domain R8-MFR,3.78 log2 enrichment (interaction score)
same,binding signal,PUM1 PUF domain R5-KGE,2.24 log2 enrichment (interaction score)
same,binding signal,PUM1 PUF domain R4-THL,4.66 log2 enrichment (interaction score)
same,binding signal,PUM1 PUF domain R5-RYA,1.12 log2 enrichment (interaction score)
same,binding signal,PUM1 PUF domain R3-PWN,2.55 log2 enrichment (interaction score)
GGCUAGAACUAGUGGAUCCCCCGGCGCCCGGCGGCUCGAGCCCGGGUAAGUGAAAAUAGUCUGCAUGCCGCCGGGCGCCAUGCCUGCAGGUCGACUCUAGAAAACAUG,binding signal,PUM1 PUF domain R6-IFM,6.96 log2 enrichment (interaction score)
GGCUAGAACUAGUGGAUCCCCCGGCGCCCGGCGGCUCGAGCCCGGGUAAGCGUAAAUAGUCUGCAUGCCGCCGGGCGCCAUGCCUGCAGGUCGACUCUAGAAAACAUG,binding signal,PUM1 PUF domain R8-QWC,2.08 log2 enrichment (interaction score)
same,binding signal,PUM1 PUF domain R8-MFR,5.35 log2 enrichment (interaction score)
GGCUAGAACUAGUGGAUCCCCCGGCGCCCGGCGGCUCGAGCCCGGGUAAGUGUAAUUAGUCUGCAUGCCGCCGGGCGCCAUGCCUGCAGGUCGACUCUAGAAAACAUG,binding signal,PUM1 PUF domain R3-ARS,1.78 log2 enrichment (interaction score)
same,binding signal,PUM1 PUF domain R3-RAF,3.3 log2 enrichment (interaction score)
GGCUAGAACUAGUGGAUCCCCCGGCGCCCGGCGGCUCGAGCCCGGGUAAGUGUAAGUAGUCUGCAUGCCGCCGGGCGCCAUGCCUGCAGGUCGACUCUAGAAAACAUG,binding signal,PUM1 PUF domain R3-ARS,0.93 log2 enrichment (interaction score)
GGCUAGAACUAGUGGAUCCCCCGGCGCCCGGCGGCUCGAGCCCGGGUAAGUGUCAAUAGUCUGCAUGCCGCCGGGCGCCAUGCCUGCAGGUCGACUCUAGAAAACAUG,binding signal,PUM1 PUF domain R5-KGE,5.15 log2 enrichment (interaction score)
same,binding signal,PUM1 PUF domain R5-RYA,4.95 log2 enrichment (interaction score)
GGCUAGAACUAGUGGAUCCCCCGGCGCCCGGCGGCUCGAGCCCGGGUAAGUGUAAAUCGUCUGCAUGCCGCCGGGCGCCAUGCCUGCAGGUCGACUCUAGAAAACAUG,binding signal,PUM1 PUF domain R1-RGV,2.51 log2 enrichment (interaction score)
same,binding signal,PUM1 PUF domain R1-HWR,5.91 log2 enrichment (interaction score)
GGCUAGAACUAGUGGAUCCCCCGGCGCCCGGCGGCUCGAGCCCGGGUAAGUUUAAAUAGUCUGCAUGCCGCCGGGCGCCAUGCCUGCAGGUCGACUCUAGAAAACAUG,binding signal,PUM1 PUF domain R7-RSV,2.32 log2 enrichment (interaction score)
same,binding signal,PUM1 PUF domain R7-LNG,6.18 log2 enrichment (interaction score)
GGCUAGAACUAGUGGAUCCCCCGGCGCCCGGCGGCUCGAGCCCGGGUAAGUGUAUAUAGUCUGCAUGCCGCCGGGCGCCAUGCCUGCAGGUCGACUCUAGAAAACAUG,binding signal,PUM1 PUF domain R4-PHS,7.03 log2 enrichment (interaction score)
GGCUAGAACUAGUGGAUCCCCCGGCGCCCGGCGGCUCGAGCCCGGGUAAGUGUAAAGAGUCUGCAUGCCGCCGGGCGCCAUGCCUGCAGGUCGACUCUAGAAAACAUG,binding signal,PUM1 PUF domain R2-RRH,3.09 log2 enrichment (interaction score)
same,binding signal,PUM1 PUF domain R2-LWA,2.94 log2 enrichment (interaction score)
GGCUAGAACUAGUGGAUCCCCCGGCGCCCGGCGGCUCGAGCCCGGGUAAGUGUAAAUUGUCUGCAUGCCGCCGGGCGCCAUGCCUGCAGGUCGACUCUAGAAAACAUG,binding signal,PUM1 PUF domain R1-RGV,2.5 log2 enrichment (interaction score)
same,binding signal,PUM1 PUF domain R1-HWR,3.32 log2 enrichment (interaction score)
GGCUAGAACUAGUGGAUCCCCCGGCGCCCGGCGGCUCGAGCCCGGGUAAGUCUAAAUAGUCUGCAUGCCGCCGGGCGCCAUGCCUGCAGGUCGACUCUAGAAAACAUG,binding signal,PUM1 PUF domain R7-KRC,4.66 log2 enrichment (interaction score)
same,binding signal,PUM1 PUF domain R7-RSV,1.68 log2 enrichment (interaction score)
GGCUAGAACUAGUGGAUCCCCCGGCGCCCGGCGGCUCGAGCCCGGGUAAGUGUUAAUAGUCUGCAUGCCGCCGGGCGCCAUGCCUGCAGGUCGACUCUAGAAAACAUG,binding signal,PUM1 PUF domain R5-GTQ,2.42 log2 enrichment (interaction score)
same,binding signal,PUM1 PUF domain R5-RYA,4.8 log2 enrichment (interaction score)

# — paper PMC8384837, “Expanding the binding specificity for RNA recognition by a PUF domain”
